Screening results from PubChem BioAssay.
In the library only some 10% were active in any assay of this set; here they are far more common.
CCT modulator: changes cytosolic chaperonin activity; purified chaperonin ATPase assay, HTRF ADP detection, 30 min; activity change, % (test concentration not listed), hits read low; 0.3% of 360,000 active; in the data active = activity change below about -30%
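TRiC at 40 or 20 nM final (batch-dependent) in 30 mM Tris pH 7.4, 100 mM KCl, 5 mM MgCl2, 1 mM DTT, with compound at single 76 uM and 10 uM ATP, 30 min at 37 deg C. ADP detected by HTRF Transcreener, 665/615 ratio.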
Mm-Cpn inhibitor: blocks the Methanococcus maripaludis chaperonin Mm-Cpn; purified Mm-Cpn ATPase, ADP Transcreener TR-FRET; Potency, µM (highest dose often 76.9 µM), usual class: inhibitors; 0.031% of 330,000 active; also: nearly all actives have a fitted effect of over 80% in size
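Measured: ADP formation by purified Mm-CPN. Conditions: 25 nM protein, 10 uM ATP, Tris pH 7.4 with Mg2+, K+ and DTT, 37°C for 30 min. Detection: Transcreener HTRF after 30 min at room temperature.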
VDR inh: inhibitors of human vitamin D receptor | P11473 | Potency, µM, actives largely listed as inhibitors | VDR-SRC2-3 peptide fluorescence polarization, 2 h | 0.93% of 400,000 active | AID 504847
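Fluorescence polarization assay of small-molecule disruption of VDR binding to coregulator peptide SRC2-3. Compounds and controls pin-transferred, then read after 2 h incubation at ambient room temperature.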
Sfp inh: inhibitors of Bacillus subtilis Sfp phosphopantetheinyl transferase; 3.5% of 310,000 active; Biochemical Sfp PPTase activity, qHTS; Q9F4F7; Potency, µM, most hits filed as inhibitors; AID 1490;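 also: the enzyme is Sfp with the accession as filed and its product quenches rhodamine fluorescence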
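Reaction rates are the 30-min fluorescence difference (ex 525, em 598 nm) in wells containing 15 nM Sfp, 5 uM rhodamine-CoA and 12.5 uM BHQ-2-YbbR at pH 7.6 with 10 mM MgCl2.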
G9a inh: blocks human histone lysine methyltransferase G9a; Q96KQ7; G9a H3K9 monomethylation, AlphaScreen, 2 h; Potency, µM (series often up to 102 µM), usual class: inhibitors; 8.8% of 350,000 active; AID 504332; also: nearly all actives have a fitted effect of over 75% in size
Target sequence (Q96KQ7 913-1193 limits assumed): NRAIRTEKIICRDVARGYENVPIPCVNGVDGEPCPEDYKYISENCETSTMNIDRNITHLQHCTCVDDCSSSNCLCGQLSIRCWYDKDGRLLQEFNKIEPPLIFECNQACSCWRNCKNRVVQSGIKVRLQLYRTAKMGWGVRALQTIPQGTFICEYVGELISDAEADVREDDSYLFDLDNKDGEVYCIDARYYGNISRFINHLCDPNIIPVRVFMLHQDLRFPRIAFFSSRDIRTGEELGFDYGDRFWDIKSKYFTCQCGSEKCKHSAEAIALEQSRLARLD
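Using a bead-based AlphaScreen, monomethylated H3K9 product from 2 h room-temperature reactions (G9a 20 nM, peptide 500 nM, SAM 20 uM) was detected with 0.5 ug/mL rabbit anti-H3K9me1 antibody.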
PLK1 PBD block: PLK1 (human) polo-box domain binding inhibition; 2.8% of 360,000 active; P53350; Plk1 PBD binding of FITC phosphopeptide, fluorescence polarization; Potency, µM, most hits filed as inhibitors; also: series mostly up to about 57 µM; nearly all actives have a fitted effect of over 65% in size
TbPYK confirm: confirmation of Trypanosoma brucei pyruvate kinase inhibitors; shares compounds with PLK1 PBD block; recombinant TbPYK, Kinase-Glo ATP luminescence; Potency, µM (doses to about 76.9 µM), actives largely listed as inhibitors; 67% of 890 active; AID 720569; also: nearly all actives have a fitted effect of over 70% in size
TbPYK ADP-Glo: TbPYK inhibition, orthogonal confirmation. shares compounds with PLK1 PBD block. recombinant TbPYK, ADP-Glo luminescence, 60 min. Potency, µM (highest dose often 76.9 µM), usual class: inhibitors. 62% of 890 active; also: nearly all actives have a fitted effect of over 75% in size
Numbers stand for hits; 0 = inactive; ? = inconclusive; - = no result given; [ ] = dose if it differs, or a comment. Unless noted, calls follow the shape of the dose curve; as a rule, active = well fitted curve in the direction sought with a large enough effect; inconclusive = small, poorly fitted or top-dose-only effect, or another doubt; inactive = no such curve, though single readings can be large; an effect the other way counts as inactive or inconclusive.

SMILES	CCT modulator	Mm-Cpn inhibitor	VDR inh	Sfp inh	G9a inh	PLK1 PBD block	TbPYK confirm	TbPYK ADP-Glo
Cc1onc(-c2c(F)cccc2Cl)c1C(=O)N1CCCc2ccccc21	0	0	0	0	0	0	8.9µM	7.9µM
Cc1cccc(N2C(=O)C=CC2=O)c1	0	-	50.1µM	-	-	29.9µM	?	?
CC(=O)/C(=N\Nc1ccc(C)cc1)Sc1nncn1C	0	0	0	?	8.9µM	0	4.5µM	13µM
COc1ccc(-c2cc(-c3ccccc3)nc(SCC(=O)CC(=O)OC(C)C)c2C#N)cc1	-	-	0	-	0	-	-	-
CN(C)CCC=C1c2ccccc2C(C)(C)c2ccccc21	-	-	0	0	?	-	-	-
O=C1C=CC(=O)N1c1ccc2ccccc2c1	0	-	79.4µM	-	-	8.44µM	25.1µM	?
CCSc1nc2c([nH]1)c(=O)n(C)c(=S)n2C	0	-	22µM	-	-	3.4µM	5µM	10µM
CCC[C@@H]1C[C@@]1(CCC)C(NP(=O)(c1ccccc1)c1ccccc1)c1ccc(Cl)cc1 (stereo not given in full)	-	-	-	0	-	-	-	-
CCCc1c(O)nc(SC2CC(=O)N(c3ccc(C)c(Cl)c3)C2=O)[nH]c1=O (stereo not given)	0	-	0	-	-	0	-	-
CCOC1=CC2=C(C(=O)C(Cl)=CC2=O)[C@@H]2CN(S(=O)(=O)c3ccc(C)cc3)[C@@H](c3ccccc3)[C@H]12	0	-	-	-	-	6.7µM	1.4µM	2µM
Cc1ccc(CN2CCN(/N=C/c3ccc(O)c(O)c3)CC2)cc1	0	0	0	0	-	?	14µM	16µM
O=[N+]([O-])c1ccc(CN2CCCCCC2)cc1	0	0	0	0	?	0	-	-
O=C(O)c1ccc(N=NN2CCCCCC2)cc1	0	0	0	0	0	0	-	-
O=c1c2c([nH]n1-c1ccccc1)CCCC2	0	0	0	0	?	0	-	-
Cc1ccc(CN(C)C(=O)c2cc(COc3cccc(C(F)(F)F)c3)on2)o1	0	0	89.1µM	20µM	31.6µM	?	12.6µM	11.2µM
COc1ccc(N2C(=O)/C(=C/N(C)C)NC2=S)cc1	0	0	0	56µM	3.5µM	0	5.6µM	13µM
COc1ccc(Nc2cc(C)c3cc(NC(=O)COc4cccc(C)c4)ccc3n2)cc1	-	-	0	-	?	-	-	-
O=C1N=C(c2ccccc2)S/C1=C\c1cccs1	0	0	?	35.5µM	1.41µM	23.8µM	4.47µM	6.31µM
COc1ccccc1NC(=O)C1=C(C)Nc2nnnn2C1c1cc(Br)c(O)c(OC)c1 (stereo not given)	-	-	0	-	0	-	-	-
CC(C)CNC(=O)c1cccc(NC(=O)CSc2ccccc2)c1	0	0	0	0	0	0	-	-
CCOC(=O)CCSc1nc(N2CCOCC2)c2c(c1C#N)CC(C)(C)OC2	0	0	0	0	35µM	0	11µM	11µM
COC(=O)C1=C(C(=O)OC)C(C(=O)OC)C(C(=O)OC)C(C(=O)OC)(C(=O)OC)C(C(=O)OC)=C1C(=O)OC (stereo not given)	0	-	40µM	-	-	11µM	28µM	35µM
Cc1ccc(/C=C2/NC(=O)N(Cc3ccccc3)C2=O)o1	0	0	89µM	?	?	0	16µM	32µM
CCOc1cc2[nH]c(=S)n(Cc3ccc(C(=O)NCCN(CC)CC)cc3)c(=O)c2cc1OCC	0	0	0	0	35µM	0	14µM	14µM
Oc1ccc2c(c1)OCC1(O)Cc3cc(O)c(O)cc3C21 (stereo not given)	0	-	79µM	0	0[2.33 µM]	?	2.2µM	3.2µM
Cc1ccc(CN(C(=O)c2cccs2)C2CCS(=O)(=O)C2)cc1 (stereo not given)	0	0	0	0	0	0	-	-
CCc1ccc(NC(=O)NCC2CCN(c3ccc(OC)cc3)C2)cc1 (stereo not given)	0	0	0	0	?	0	?	0
Nc1nc(NCCc2ccc(O)cc2)nc2nc(-c3ccco3)nn12	-	-	?	?	0	-	-	-
